Source: PubChem BioAssay
BAZ2B inh – qHTS Assay for Inhibitors of BAZ2B | 360,000 compounds, 4.4% hits | Potency, µM (doses to about 114 µM), for inactives: at the highest dose activity change, negative = inhibition, actives largely listed as inhibitors | AlphaScreen BAZ2B-H3K14Ac peptide displacement; also: % is scaled to controls: 0 for no effect and ±100 for the full control effect; nearly all actives have a fitted effect of over 60% in size
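Inhibition is scored as reduced AlphaScreen emission. The BAZ2B/b-H3(5-23)K14Ac complex (50 nM each) in PBS pH 7.4, 0.01% Tween-20 meets compound (up to 110 uM) for 30 min at RT before bead addition.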
G9a block – qHTS Assay for Inhibitors of Histone Lysine Methyltransferase G9a; Histone-lysine N-methyltransferase EHMT2 (Homo sapiens), Q96KQ7; AID 504332, 2011; 350,000 compounds, 8.8% hits; G9a H3K9 monomethylation, AlphaScreen, 2 h; Potency, µM (series often up to 102 µM), inactives show at the highest dose activity, negative = inhibition, usual class: inhibitors; also: % is scaled to controls: 0 for no effect and ±100 for the full control effect; nearly all actives have a fitted effect of over 75% in size
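Chemiluminescent proximity detection of H3K9 monomethylation, read after 10 min bead incubation in the dark. Reaction: 20 nM G9a, 500 nM biotin-H3K9 peptide, 20 uM SAM cofactor, 2 h, room temperature, following 15 min enzyme-compound preincubation.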
PLK1 PBD inh – qHTS for Inhibitors of PLK1-PDB (polo-like kinase 1 - polo-box domain): Primary Screen | Plk1 PBD binding of FITC phosphopeptide, fluorescence polarization | Serine/threonine-protein kinase PLK1 (Homo sapiens), P53350 | 360,000 compounds, 2.8% hits | Potency, µM, inactives show max response, negative = inhibition, usual class: inhibitors | AID 720504, 2013; also: series mostly up to about 57 µM; % is scaled to controls: 0 for no effect and ±100 for the full control effect; nearly all actives have a fitted effect of over 65% in size
JMJD2A Tudor – qHTS Assay for Inhibitors of JMJD2A-Tudor Domain; Lysine-specific demethylase 4A (Homo sapiens), O75164; AlphaScreen JMJD2A-Tudor / H3K4me3 peptide binding; Potency, µM (series often up to 114 µM), inactives show top-dose activity change, negative = inhibition, hits mostly inhibitors; 390,000 compounds, 4.4% hits; also: % is scaled to controls: 0 for no effect and ±100 for the full control effect; nearly all actives have a fitted effect of over 50% in size
VDR inh – Inhibitors of the vitamin D receptor (VDR): qHTS; Vitamin D3 receptor (Homo sapiens), P11473; VDR-SRC2-3 peptide fluorescence polarization, 2 h; Potency, µM, without a hit: max response, negative = inhibition, most hits filed as inhibitors; 400,000 compounds, 0.93% hits; AID 504847, 2011; also: % is scaled to controls: 0 for no effect and ±100 for the full control effect
Target sequence (P11473 whole entry, looked up): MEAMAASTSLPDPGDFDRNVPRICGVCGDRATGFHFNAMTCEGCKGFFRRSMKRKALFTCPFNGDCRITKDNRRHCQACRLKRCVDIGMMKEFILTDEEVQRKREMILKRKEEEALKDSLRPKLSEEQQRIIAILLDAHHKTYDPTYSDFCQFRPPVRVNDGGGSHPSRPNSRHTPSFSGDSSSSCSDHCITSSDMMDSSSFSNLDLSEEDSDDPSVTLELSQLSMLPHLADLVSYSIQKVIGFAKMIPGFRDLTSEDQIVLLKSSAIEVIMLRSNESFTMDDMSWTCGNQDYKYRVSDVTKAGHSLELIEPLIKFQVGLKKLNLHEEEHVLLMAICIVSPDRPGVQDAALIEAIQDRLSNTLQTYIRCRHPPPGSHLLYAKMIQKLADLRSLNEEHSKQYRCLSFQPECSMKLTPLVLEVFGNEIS
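Measured by FP: displacement of SRC2-3 coactivator peptide from VDR by library compounds, following a two-hour ambient incubation.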
HP1b binding inh – HTS for Inhibitors of HP1-beta Chromodomain Interactions with Methylated Histone Tails; AlphaScreen HP1-beta / biotin-H3K9me3 peptide binding; Potency, µM (series often up to 114 µM), for the others: at the top dose activity change, negative = inhibition, most hits filed as inhibitors; 390,000 compounds, 0.56% hits; AID 540317, 2011; also: nearly all actives have a fitted effect of over 70% in size
Target sequence (P83916 whole entry, looked up): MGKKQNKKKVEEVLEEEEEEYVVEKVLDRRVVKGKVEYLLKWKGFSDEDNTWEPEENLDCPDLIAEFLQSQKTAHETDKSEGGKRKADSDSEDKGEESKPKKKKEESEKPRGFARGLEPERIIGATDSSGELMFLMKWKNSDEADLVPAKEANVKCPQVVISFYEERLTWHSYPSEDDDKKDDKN
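HP1-beta protein (50 nM final) preincubated 30 min at room temperature with biotinylated H3(1-18)K9me3 peptide (50 nM) in PBS pH 7.4, 0.01% Tween-20, then compound added for 30 min. AlphaScreen streptavidin donor/nickel chelate acceptor beads (10 ug/mL final), 30 min dark, luminescence read.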
TbPYK inh – qHTS of Trypanosoma Brucei Inhibitors: Confirmatory Assay for Cherry-picked Compounds; shares compounds with PLK1 PBD inh; recombinant TbPYK, Kinase-Glo ATP luminescence; Potency, µM (series often up to 76.9 µM), without a hit: at the highest dose activity change, negative = inhibition, usual class: inhibitors; 890 compounds, 67% hits; AID 720569, 2013; also: % is scaled to controls: 0 for no effect and ±100 for the full control effect; nearly all actives have a fitted effect of over 70% in size
TbPYK ADP-Glo – qHTS of Trypanosoma Brucei Inhibitors: Orthogonal Assay for Cherry-picked Compounds; Potency, µM (doses to about 76.9 µM), for the others: at the highest dose activity change, negative = inhibition, actives largely listed as inhibitors; 890 compounds, 62% hits; AID 720584, 2013; shares compounds with PLK1 PBD inh; recombinant TbPYK, ADP-Glo luminescence, 60 min; also: % is scaled to controls: 0 for no effect and ±100 for the full control effect; nearly all actives have a fitted effect of over 75% in size
Numbers without * were called inactive; ? = inconclusive; / = no result given; [ ] = another dose, or the depositor's remark. Most compounds without a hit are left out; they make up all but 11% or so of the library. Calls follow the shape of the dose curve; as a rule, active = well fitted curve in the direction sought with a large enough effect; inconclusive = small, poorly fitted or top-dose-only effect, or another doubt; inactive = no such curve, though single readings can be large; an effect the other way counts as inactive or inconclusive. Potency is read from the fitted curve at half-maximal effect.

SMILES | BAZ2B inh | G9a block | PLK1 PBD inh | JMJD2A Tudor | VDR inh | HP1b binding inh | TbPYK inh | TbPYK ADP-Glo
CCOc1ccc(-n2c(SCc3ccc([N+](=O)[O-])cc3)nnc2-c2ccccc2)cc1 | -30.4% | ? | 5.1% | 56.2µM* | 0.4% | -0.5% | 11.2µM* | 8.91µM*
O=C1CC(Sc2nnnn2-c2ccccc2)C(=O)N1c1cccc(Cl)c1 (stereo not drawn) | -1.0% | 0.891µM* | ? | -6.9% | -5.3% | 26.7% | 28.2µM* | 31.6µM*
CC(=O)Nc1ccc(S(=O)(=O)Nc2cc(-c3cn4ccccc4n3)ccc2C)cc1 | -29.8% | 0.4%[59 µM] | / | -23.6% | 4.6% | 26.1% | / | /
Cc1ccc(NC(=O)Cn2c(=O)n(CCCS(=O)(=O)C3CCCCC3)c(=O)c3ccccc32)cc1F | 0.6% | -2.8%[59 µM] | / | 9.6% | 0.3% | 26.1% | / | /
COc1ccc(N2CSC3=C(C#N)C(c4ccc(OC)c(OC)c4)CC(=O)N3C2)c(OC)c1 (stereo not drawn) | ? | 2.51µM* | 7.52µM* | 20µM* | 31.6µM* | ? | 0.794µM* | 5.01µM*
Cc1ccc(/C=C/C(=O)Nc2cccc3ncccc23)o1 | -3.6% | ? | ? | ? | -7.1% | -14.3% | ? | ?
Cc1cccc(C)c1NC(=O)C1c2ccccc2OCC(=O)N1CCCN1CCOCC1 (stereo not drawn) | / | / | -0.3% | / | / | / | / | /
NC(=O)CN1C(=O)/C(=c2\sc3nc(=O)c(Cc4ccccc4)nn3c2=O)c2ccccc21 | -21.4% | 7.94µM* | 5.97µM* | -28.9% | ? | 16.1% | 28.2µM* | 15.8µM*
CC(C)(C)OC(=O)N1CCC(c2c(C(=O)N3CCC(c4ccccc4)C3)cnn2-c2cccc(Cl)c2)CC1 (stereo not drawn) | -9.8%[57.1 µM] | -33.1%[59 µM] | / | ? | 10.6% | 28.4% | / | /
COc1ccc(-c2[nH]c(-c3ccccc3)nc2SCC(=O)NCc2ccco2)cc1OC | 2.6% | -27.8% | -8.0% | -22.4% | 9.7% | 27.9% | / | /
COc1cc(OC)c(C2CC(=O)N3CN(c4ccc(C)cc4)CSC3=C2C#N)cc1OC (stereo not drawn) | ? | -20.8%[2.33 µM] | 21.2µM* | 4.47µM* | 44.7µM* | ? | 1.41µM* | 1.26µM*
COc1cccc2c1cc1c(=O)n(CC(=O)NC3CC3)nc(C)n12 | 2.0% | 1.3%[59 µM] | / | -5.8% | 2.6% | 17.2% | / | /
O=C1CSC(=S)N1N=Cc1c(O)ccc2ccccc12 | / | / | -10.3% | 50.1µM* | ? | ? | ? | 15.8µM*
CSc1ccc(/C=C/C(=O)c2ccc(O)cc2)cc1 | -38.9% | ? | -19.9% | ? | ? | -19.4% | / | /
COc1cccc(/C=N/N2C(=O)CSC2=S)c1O | 3.16µM* | 8.91µM* | ? | 10µM* | ? | ? | ? | ?
COc1ccc(N2CSC3=C(C#N)C(c4cc(OC)c(OC)cc4OC)CC(=O)N3C2)c(OC)c1 (stereo not drawn) | 44.7µM* | 3.55µM* | 11.9µM* | 20µM* | 44.7µM* | 20µM* | 0.631µM* | 2.82µM*
CCn1c(C(=O)NCc2cccnc2)cc2sc(Cl)cc21 | -37.8% | -48.5%[12.7 µM] | -8.9% | -34.3% | -3.7% | 2.9% | ? | ?
O=C(CCCn1c(=S)[nH]c2ccsc2c1=O)Nc1ccc2c(c1)OCCO2 | -10.8% | 3.55µM* | -6.6% | -29.5% | -17.0% | 8.8% | 10µM* | 14.1µM*
O=C(O)c1cccc2cccnc12 | ? | 2.4%[59 µM] | -21.8% | -2.7%[11.4 µM] | -1.5% | -11.8% | / | /
CCn1c(SCC(=O)N/N=C(\C)c2ccncc2)nnc1-c1ccccc1 | 5.9% | 2.8%[0.501 µM] | 1.1% | -3.4% | 1.8% | 20.0% | / | /
COc1cc(NC(=O)c2cccnc2SC)cc(OC)c1OC | -2.5% | 16.3% | -8.9% | -7.5%[57.1 µM] | -3.8% | 48.6% | / | /
COCC(C)n1c(COc2ccccc2F)nnc1SCC(=O)Nc1oc(C)c2c(C)n[nH]c(=O)c12 (stereo not drawn) | -18.2% | 10µM* | -19.5% | -11.7% | -4.5% | 42.9% | 20µM* | 17.8µM*
O=c1c2cn[nH]c2nc(SCc2ccccc2F)n1-c1ccc(Br)cc1 | ? | -6.1% | 2.4% | ? | 13.6% | 5.6% | / | /
CCC1CN(C(=O)N2CCC(C(=O)NCCC3=CCCCC3)CC2)c2cc(C)ccc2O1 (stereo not drawn) | -18.4% | ? | / | -16.4% | 3.1% | 23.2% | / | /
CCn1c(=O)cc(C(F)(F)F)[nH]c1=S | -13.3% | 25.1µM* | -11.6% | -20.6% | -5.4% | 31.3% | ? | 35.5µM*
SMILES | BAZ2B inh | G9a block | PLK1 PBD inh | JMJD2A Tudor | VDR inh | HP1b binding inh | TbPYK inh | TbPYK ADP-Glo
O=c1cc(O)n(-c2ccccc2)c(=S)[nH]1 | 1.3% | 17.8µM* | 3.36µM* | -19.8%[11.4 µM] | -21.8% | -4.6% | ? | -20.7%
Cc1oc(-c2cccc(Cl)c2)nc1CN1CCC(C(=O)NC(C)c2ccccc2)CC1 (stereo not drawn) | -25.6% | -2.9%[59 µM] | / | -15.2% | -21.5% | 22.9% | / | /
COC(=O)c1sc2nc3c(cc2c1N)C(=O)CC(C)(C)C3 | -3.2% | ? | -3.7% | -24.4% | -7.4% | 38.4% | / | /
O=C1C(c2cc(=O)c3ccccc3[nH]2)=C(O)c2ccccc21 | -38.1% | 3.5%[59 µM] | -4.0% | ? | -4.2% | 14.9% | 2.82µM* | 7.08µM*
O=C(N/N=C/c1ccc2c(c1)OCO2)c1ccc(COc2cccc3cccnc23)cc1 | -10.9% | -1.2% | -0.7% | -4.8% | -6.7% | 31.2% | / | /
Cc1ccc(O)c(C2=NOC(O)(C(F)(F)F)C2)c1 (stereo not drawn) | -8.8% | ? | -5.1% | -9.8% | -11.3% | 4.9% | / | /
Cc1ccc(OCC(=O)N(Cc2nnc(-c3ccccc3Cl)o2)C2CC2)cc1C | 9.1% | 6.6%[12.7 µM] | 0.0% | -1.7% | -10.7% | 36.1% | / | /
FC(F)(F)Oc1ccc(Nc2nc(N3CCOCC3)nc(N3CCOCC3)n2)cc1 | ? | / | 4.74µM* | 17.8µM* | ? | 32.3% | 5.4% | -4.3%
COCCn1c(SCC(=O)Nc2cc(C)on2)nc2ccccc2c1=O | 0.6% | 1.8%[12.7 µM] | -7.6% | -6.4% | 1.7% | 21.6% | / | /
CC(C)C1Nc2ccc(C(=O)O)cc2C2C=CCC21 (stereo not drawn) | 79.4µM* | 10µM* | ? | 31.6µM* | ? | ? | ? | ?
